Screening data (PubChem)
D1 antag: antagonists of human D1 dopamine receptor; P21728; HEK293 TREx D1 cells, calcium flux, dopamine EC80; stronger effect = lower value; activity change, negative = inhibition, % at 10 µM; hit rate 3.2% among 360,000; in the data active = activity change below about -30%; note: % is set by controls: 0 for no effect and ±100 for the full control effect
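Tetracycline-induced HEK293 Trex D1 cells, force-coupled to calcium, dye-loaded; compounds added and read 180 s, then EC80 dopamine added and calcium flux tracked kinetically another 180 s.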
D1 ag: activates the human D1 dopamine receptor; activation, % at 2 µM; AID 504660; HEK293 T-REx D1 cells, calcium flux, agonist mode; hit rate 1% among 360,000; note: 0% is about no effect
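Tetracycline-induced HEK293 TREx D1 cells, force-coupled to calcium signalling, were dye-loaded with a no-wash calcium kit. Compound was pin-added after a 10 s baseline. Fluorescence was read kinetically at 1 cycle/s for 180 s, with calcium rises flagged as agonism.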
TRHR ag: agonists of human TRH receptor; P34981; TRHR cells, calcium flux fluo-8, FDSS agonist mode; activation, % at 2 µM; hit rate 0.18% among 360,000; AID 493084; note: 0% is about no effect
Target sequence (P34981 whole entry, looked up): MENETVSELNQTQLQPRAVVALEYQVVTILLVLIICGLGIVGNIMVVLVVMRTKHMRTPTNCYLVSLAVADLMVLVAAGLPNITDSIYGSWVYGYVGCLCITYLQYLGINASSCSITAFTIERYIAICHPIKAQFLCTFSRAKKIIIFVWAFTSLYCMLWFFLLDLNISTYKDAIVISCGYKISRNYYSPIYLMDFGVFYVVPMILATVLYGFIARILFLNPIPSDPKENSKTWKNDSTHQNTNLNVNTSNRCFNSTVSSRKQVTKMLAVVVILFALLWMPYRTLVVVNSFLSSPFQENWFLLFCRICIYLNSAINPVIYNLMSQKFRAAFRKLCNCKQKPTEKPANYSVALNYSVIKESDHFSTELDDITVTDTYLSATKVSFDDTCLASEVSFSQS
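Fluo-8-loaded TRHR cells; 10 s baseline, compound added, kinetic Ca2+ fluorescence read 1/s, agonist mode.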
TRHR PAM: allosteric enhancers of human TRH receptor | TRHR cells, fluo-8 calcium fluorescence, EC20 TRH enhancement | enhancement, % at 2 µM | hit rate 0.66% among 360,000 | AID 493056; in the data active = enhancement above about 30%; note: 0% is about no effect
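Enhancer read-out: after compound pinning and an initial kinetic agonist-mode read, an EC20 of TRH (10 nM final) was injected and fluo-8 calcium signal (Ex 480/Em 530) followed at 1 s/cycle for 100 cycles in TRHR-expressing cells.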
D1 PAM: potentiators of human D1 dopamine receptor | P21728 | HEK293 TREx D1 cells, calcium flux, dopamine EC20 potentiation | potentiation, % at 10 µM | hit rate 0.036% among 360,000; in the data active = potentiation above about 30%; note: 0% is about no effect
* = called active by the depositor; x = not tested or not shown; ! = repeats disagree. Compounds with a hit are over-represented: about 4.7% of the library has one in this group of screens. Cut-off read from the data, not from the text of the source, unless noted: active = activation above about 30%; inactive = the rest.

SMILES	D1 antag	D1 ag	TRHR ag	TRHR PAM	D1 PAM
COC(=O)c1cc(S(=O)(=O)NCc2ccccc2OC)cn1C	-48*	10	0	-1	-9
CCCNC(=O)c1cnn2c(C(F)F)cc(-c3ccccc3)nc12	-6	2	0	30*	-4
Cn1c(=O)[nH]c(=O)c2c1nc(SCCN1CCCCC1)n2Cc1ccccc1	6	1	1	-7	-3
Cc1ccc2oc(-c3cc(NC(=O)c4oc5ccccc5c4C)ccc3Cl)nc2c1	5	7	0	-3	-1
O=C(c1cc([N+](=O)[O-])ccc1Cl)N1c2ccccc2Sc2ccccc21	-37*	3	0	1	-7
CCc1ccc(C(=O)CSC2=C(C#N)C(c3ccco3)C(C(C)=O)=C(C)N2)cc1 (stereo not given)	-34*	2	1	0	-10
Cc1ccc(C)c(C2NC(=O)c3ccccc3N2)c1 (stereo not given)	-24	0	0	37*	-1
Cc1ccccc1NC(=O)C1CCN(S(=O)(=O)c2ccccc2)CC1	-13	3	1	-8	2
CCN1C(=O)/C(=C\N2CCCCCC2)SC1=S	8	5	-1	-15	-4
N=c1n(CCO)c2ccccc2n1CCOc1ccc(F)cc1	-10	-1	0	4	1
Cc1ccc(NS(=O)(=O)c2cccc(C(=O)NCC(c3ccco3)N3CCCC3)c2)cc1 (stereo not given)	13	44*	3	3	x
O=C1CC(c2nc3ccccc3n2CCC2CCCCC2)CN1c1ccccc1Cl (stereo not given)	9	8	-1	-2	2
Nc1nn(-c2ccccc2)c(N)c1N=Nc1ccc2c(c1)OCO2	-45*	0	-1	1	-7
Cc1cc(C(=O)NC2CCCC(C)C2C)c2ccccc2n1 (stereo not given)	-31*	0	0	-2	-12
COC(=O)c1cc2c(C)c(C)c3ccccn3c-2c1C(=O)OC	-5	8	4	3	-3
OC(CNC1Cc2ccccc2C1)COc1ccc(Cl)cc1 (stereo not given)	16	40*	1	2	-3
CCCCCc1cc(=O)oc2c(C(CCN3CCCCC3)c3cc(OC)c(OC)c(OC)c3)c(OC)cc(OC)c12 (stereo not given)	15	18	3	6	2
Cc1cc(C)cc(N2C(=O)CC(n3nc(C)cc3C)C2=O)c1 (stereo not given)	-43*	3	1	11	-8
CCCCC(OC(=O)CNC(=O)c1ccccc1)C(=O)Nc1cc(C(F)(F)F)ccc1Cl (stereo not given)	6	9	1	-4	-6
Cc1ccccc1-n1c2nc(=O)n(C)c(=O)c-2cc2ccccc21	-9	1	0	-3	-8
Cc1cccc(OCC(=O)Nc2c(C(=O)N3CCN(c4ccccc4)CC3)oc3ccccc23)c1	7	-1	0	-6	-2
CC(=O)Nc1ccc(NS(=O)(=O)c2c(C(=O)N3CCCCCC3)c(C)n(C)c2C)cc1	-3	3	1	4	-2
COc1ccc(CNC(=O)C(CCSC)NS(=O)(=O)c2ccc3c(c2)oc(=O)n3C)cc1 (stereo not given)	2	-1	0	-2	-6
OC(CNC1CCCC1)COc1ccc(-c2ccccc2)cc1 (stereo not given)	-28	21	2	18	-8
NC(=O)c1oc2ccccc2c1NC(=O)C1CCCCC1	7	0	0	38*	-5
SMILES	D1 antag	D1 ag	TRHR ag	TRHR PAM	D1 PAM
CC(C)c1ccccc1NC(=O)COC(=O)COc1ccccc1[N+](=O)[O-]	18	3	0	-1	-2
CCCNC(=O)c1ccc(N2CCC3(CC2)CC(c2cccc(Br)c2)=NO3)c([N+](=O)[O-])c1	-44*	1	0	9	-6
Cc1cc(O)c2c(C)c(CC(=O)NCc3ccccc3Cl)c(=O)oc2c1	-35*	1	0	0	-3
Cc1cc(C(=O)N2CC=C(c3ccccc3)CC2)c2ccccc2n1	-41*	2	0	0	-3
COc1ccc(C2=NN(C(N)=S)C(c3ccccc3)C2)cc1 (stereo not given)	-30*	5	-1	0	1
CC(C)C1N(C(=O)CN2CCCC2)CCN1S(=O)(=O)c1ccccc1 (stereo not given)	-45*	5	1	-2	-12
COc1cc(NC(=O)Cc2cccs2)c(C(=O)O)cc1OC	-32*	2	0	-4	-3
COc1cc(CNC(C)(C)CO)ccc1OCC(=O)NC(C)(C)C	15	0	0	0	-5
CCC(C(=O)N1CCN(c2ccccc2F)CC1)n1nc(C)c2sc3ccccc3c2c1=O (stereo not given)	1	3	0	6	2
